# Laboratory results reported in the supplement of paper PMC3334620.
# In all, about 33,000 sequences were measured (“E-score (-0.5 to 0.5)”: median about -0.012, highest 2% from about 0.29 on). What follows is part of a selection rich in the highest values, with near analogues and random picks from the rest.
# Target: T1, Ybr033w (UniProt P38073)
# T1 sequence: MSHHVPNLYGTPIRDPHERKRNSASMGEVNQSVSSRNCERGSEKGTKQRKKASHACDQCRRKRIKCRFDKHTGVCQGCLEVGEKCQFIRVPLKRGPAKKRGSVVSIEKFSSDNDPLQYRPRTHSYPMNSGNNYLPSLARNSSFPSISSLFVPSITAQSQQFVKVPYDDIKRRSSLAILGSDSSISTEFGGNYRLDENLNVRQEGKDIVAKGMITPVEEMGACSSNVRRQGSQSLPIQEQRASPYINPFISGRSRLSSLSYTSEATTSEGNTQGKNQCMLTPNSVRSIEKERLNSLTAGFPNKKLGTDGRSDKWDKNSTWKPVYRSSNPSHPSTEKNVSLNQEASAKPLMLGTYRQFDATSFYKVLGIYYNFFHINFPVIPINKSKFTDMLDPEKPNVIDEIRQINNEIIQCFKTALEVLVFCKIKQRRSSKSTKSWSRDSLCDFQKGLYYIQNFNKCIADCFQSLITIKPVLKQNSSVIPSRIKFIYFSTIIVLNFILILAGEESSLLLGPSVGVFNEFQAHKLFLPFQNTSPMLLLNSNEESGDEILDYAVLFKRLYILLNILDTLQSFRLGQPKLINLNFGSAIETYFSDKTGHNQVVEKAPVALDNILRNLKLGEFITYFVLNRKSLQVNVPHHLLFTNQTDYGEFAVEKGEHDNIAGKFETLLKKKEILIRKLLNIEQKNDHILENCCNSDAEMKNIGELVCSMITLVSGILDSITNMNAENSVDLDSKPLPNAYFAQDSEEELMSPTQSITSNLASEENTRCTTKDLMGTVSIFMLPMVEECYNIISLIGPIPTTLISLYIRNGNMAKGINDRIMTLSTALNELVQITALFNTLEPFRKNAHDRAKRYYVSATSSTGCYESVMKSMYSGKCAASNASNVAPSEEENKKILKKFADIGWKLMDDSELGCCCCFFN
# Assay: PBM E-score (8-mer binding enrichment) (E-score (-0.5 to 0.5)); higher = stronger / more preferred TF binding
# Conditions: protein concentration: 200 nM; construct: GST-full length
# Outline: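 Using PURExpress in vitro transcription/translation, GST-tagged yeast transcription factors were made in full-length or DNA-binding-domain form. These were applied at about 100-200 nM to double-stranded universal all-10-mer Agilent arrays, and bound protein was detected with fluorescent anti-GST. Scans were normalised with masliner before the Universal PBM Analysis Suite assigned E-scores to ungapped eight-base words pooled with their reverse complements.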
row,Sequence,PBM E-score
1,ATGACAAG,-0.0461
2,CAAATAAA,0.2
3,GTGTGTTA,0.292
4,ACCCAGGC,-0.0962
5,ATGATTAA,0.231
6,GGCCACCC,-0.214
7,TGATCAAA,0.076
8,CTAATAAA,0.28
9,ACGACCAG,-0.158
10,AATTATCG,0.308
11,GATAATAA,0.194
12,AATCTTCC,0.411
13,AACTACTC,0.119
14,ACAATAAT,0.341
15,GAGCGTTA,0.113
16,ACGGGAGT,0.0679
17,GATTCCGA,0.129
18,GTTAATTA,0.266
19,AAGTTAAC,0.224
20,CGCTGCAG,-0.12
21,AGTTCTTA,0.171
22,GTAGATAA,0.333

row,Sequence,PBM E-score
1,ATGTTCCA,0.332
2,AATAGTAG,0.201
3,CAATTATG,0.08
4,TAATTTAA,0.343
5,AAATCTCT,0.152
6,CCGGGCAG,-0.122
7,TTATTAAA,0.283
8,ATCACAAG,0.107
9,GTCATTAA,0.203
10,ACACTCTA,0.121
11,AATACTCG,0.22
12,CGCGAGTC,-0.0881
13,TTGTTAAA,0.0557
14,AAGAATAG,0.204
15,TGTAATAA,0.297
16,ACCAAGCG,-0.0846
17,CTAGCATA,0.137
18,AATTATTA,0.359
19,CGGTTGCA,-0.122
20,GATATATC,0.226
21,GTGCCACA,-0.302
22,AATTGTTC,0.339

row,Sequence,PBM E-score
1,AGGAACAA,0.402
2,GAGCAAAA,0.0833
3,ATTCGAAA,0.12
4,AATCCATC,0.14
5,ATACGGTA,0.125
6,CAGGTAGA,-0.138
7,ACTAATAA,0.276
8,TGCATAAA,0.218
9,TAAACTGA,0.136
10,AGATAATG,0.181
11,ATAATCAG,0.092
12,GAATAATC,0.379
13,GCATAGCA,0.0192
14,AATAATAA,0.399
15,CGTTCTAC,0.00885
16,AGAAGACG,0.123
17,GAGTAATA,0.334
18,CAGATATG,-0.0501
19,GGAGAACA,0.026
20,CTGGAACA,0.31
21,CTCAGAGC,-0.191
22,GATTAACC,0.195

row,Sequence,PBM E-score
1,CCAAGCGA,-0.0712
2,ATACTTTA,0.23
3,CTGTGTTA,-0.00531
4,ACCAAAAA,0.332
5,ATCTTCTC,0.0573
6,CCATATTA,0.146
7,ACGATCTA,-0.0695
8,CTTATTAC,0.115
9,AAAGGATG,0.163
10,CGAATAGA,-0.0851
11,GTTTAATA,0.264
12,ACGATTTA,0.36
13,AAAAAACA,0.242
14,CTGCTCTC,-0.153
15,AAGCGACG,-0.285
16,ATAATAAT,0.305
17,GTTAGTTA,0.262
18,TATATTGA,0.275
19,ACGGAATC,0.113
20,AACCAGCC,-0.0273
